# CYP2C9 activ: increases human cytochrome P450 2C9 activity. P11712. recombinant CYP2C9, luciferin-H conversion, luminescence; stronger effect = higher value; factor 1 = untreated enzyme, 0 = blocked. activation factor at 5 µM. hit rate 1.4% among 96,000. AID 1024;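 active means activation factor of 2 or more for CYP2C9 at a 5 µM dose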;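 further: 0 = sulfaphenazole-blocked wells and 1 = vehicle-only wells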
# Target sequence (P11712 whole entry, looked up): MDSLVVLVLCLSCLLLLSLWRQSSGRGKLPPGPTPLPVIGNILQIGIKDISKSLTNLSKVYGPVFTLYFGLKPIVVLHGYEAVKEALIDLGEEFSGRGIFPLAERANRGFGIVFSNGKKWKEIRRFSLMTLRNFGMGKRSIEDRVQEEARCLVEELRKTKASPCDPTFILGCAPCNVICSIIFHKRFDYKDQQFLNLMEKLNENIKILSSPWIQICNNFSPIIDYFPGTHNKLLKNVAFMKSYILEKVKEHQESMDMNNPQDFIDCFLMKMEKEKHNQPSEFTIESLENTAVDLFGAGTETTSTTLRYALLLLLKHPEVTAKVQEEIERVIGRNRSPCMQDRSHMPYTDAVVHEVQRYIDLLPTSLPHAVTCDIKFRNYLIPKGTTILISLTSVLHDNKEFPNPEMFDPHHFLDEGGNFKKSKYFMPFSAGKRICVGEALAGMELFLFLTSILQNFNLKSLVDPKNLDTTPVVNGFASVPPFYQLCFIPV
# PostGolgi ctrl: growth of the yeast control strain, post-Golgi counter-screen; hit rate 5% among 98,000; inhibition, % at 10 µM; efflux-deficient yeast background strain, growth absorbance A615, 16 h
# CYP2C9 inh: inhibitors of human CYP2C9 | P11712 | CYP2C9 Supersomes, luciferin-H conversion, luminescence | inhibition, % at 5 µM | hit rate 20% among 96,000 | AID 777;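 active means blocking of liver enzyme CYP2C9 beyond about 50% at 5 µM, limit read from the data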
# CYP2C19 activ: cytochrome P450 2C19 (human) activation. P33261. recombinant CYP2C19, luciferin-H EGE luminescence; stronger effect = higher value; 0 = fully inhibited enzyme, 1 = untreated enzyme. activation factor at 5 µM. 96,000 tested, under 10 active. AID 1025;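 active means activation factor of at least 2 at 5 µM in the primary screen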;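 further: 0 = wells with 2.5 mM tranylcypromine and 1 = vehicle-only wells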
# PostGolgi yeast: growth inhibition of a yeast mutant, post-Golgi transport screen; inhibition, % at 10 µM; post-Golgi transport phenotypic cell assay; hit rate 0.9% among 98,000;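 further: yeast cells grown in 1536-well plates; yeast grown about 18 h at 30C before absorbance read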
# CYP2C19 inhib: blocks human cytochrome P450 2C19; P33261; hit rate 21% among 96,000; inhibition, % at 5 µM; CYP2C19 Supersomes, luciferin-H EGE luminescence, 30 min; AID 778;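 active means CYP2C19 inhibition above a set limit at 5 µM in the primary screen, cut at about 50% in these data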;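 further: plate controls were negative control wells for no effect and 2.5 mM tranylcypromine positive control for full effect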
# * marks the source's active call; other numbers are inactive results; · = not tested or not shown. A selection: hits, their analogues and other compounds. The true share with any hit is near 32%. Unless noted, no stated cut-off is given here; in the data, active means inhibition above about 30%; inactive means the rest.
SMILES,CYP2C9 activ,PostGolgi ctrl,CYP2C9 inh,CYP2C19 activ,PostGolgi yeast,CYP2C19 inhib
COc1ccc(Br)cc1C1N2CC3(C)CN1CC(C)(C2)C3=O (stereo unspecified),1.1,39*,-5,0.2,3,77*
Cc1cccc(CC2CC(=O)N(c3ncccn3)C2=O)c1 (stereo unspecified),1,-2,0,0.9,0,7
Cc1c(C(=O)N2CCN(c3ccccc3)CC2)sc2ncnc(N3CCC(C)CC3)c12,0.5,14,49,0.4,4,61*
CCCCCCc1nnc(N)s1,0.7,3,28,0.7,-3,25
Cc1ccc2c(COC(=O)c3cnc(C)cn3)cc(=O)oc2c1,1,·,0,1,·,0
CC(C)C(OC(=O)c1ccco1)C(=O)NCc1cccs1 (stereo unspecified),0.6,-2,35,0.3,-3,69*
Cc1noc(C)c1COC(=O)CCCc1c[nH]c2ccccc12,0.2,-7,81*,0.1,8,93*
Cc1nc(SCC(=O)NCc2ccco2)c2oc3ccccc3c2n1,0.1,-3,89*,0.1,-16,89*
O=S(=O)(c1ccc(N2CCCC2)cc1)C(F)(F)F,1.1,8,-12,1,14,3
CC(C)(CNC(=O)c1cccs1)CNC(=O)c1cccs1,0.1,10,86*,0.4,3,58*
CCOc1ccccc1NC(=S)N1CCC(NC(=O)NC23CC4CC(CC(C4)C2)C3)CC1,1,14,-1,0.8,-1,24
COC(=O)c1c(C(=O)OC)c2ccncn2c1Cl,0.2,-8,80*,0.2,4,81*
CCCS(=O)(=O)N1CCN(C(=O)COc2ccc(OC)cc2)CC1,0.8,0,16,0.9,-4,12
COc1ccc(Cl)cc1NC(=O)C/C(C)=N/NC(=O)CC#N,1.7,-2,-72,1.2,-18,-16
CC(=O)c1c(C(C)=O)c(C)n(-c2nc(-c3ccccc3)c(C)s2)c1C,0.6,18,45,0.5,-10,46
Cc1cc(NC(=O)CSc2nnc(-c3ccco3)n2CC2CCCO2)no1 (stereo unspecified),1.1,2,-13,1.1,23,-10
CCCNC(=O)Nc1ccc2c(c1)N(C)C(=O)c1ccccc1S2,0.2,4,79*,0.6,-7,41
COc1ccc(NC(=O)CN2CCN(S(=O)(=O)c3ccc(Cl)cc3)CC2)cc1Cl,1.1,13,-7,1.2,5,-20
O=C(O)CSc1nnnn1-c1ccccc1,1,-3,3,0.9,0,6
Cc1ccccc1C(O)c1ccncc1 (stereo unspecified),0.3,-3,74*,0.3,7,68*
O=C(Nc1nc(-c2ccccc2)cs1)c1cccs1,0.7,0,34,0.8,-9,15
Cc1ccoc1C(=O)Nc1ccc(CC(=O)O)cc1,1.1,7,-7,0.8,-12,15
CC(=O)Nc1ccc(NS(=O)(=O)C(F)(F)F)cc1,0.6,5,38,0.9,-4,14
O=C(CN1C(=O)COc2ccccc21)N(Cc1cccnc1)Cc1cccc(F)c1,0.1,7,91*,0.1,2,87*
COc1ccc(C2CC(c3ccccc3)Nc3nc(NC(=O)c4cccs4)nn32)cc1 (stereo unspecified),0.8,5,25,1,3,-4
O=C1C=C(NCc2ccccc2)C2(CCCCC2)O1,0.9,5,12,0.3,-1,70*
Cc1ccc(S(=O)(=O)N2Cc3ccccc3CC2C(=O)Nc2ccc3c(c2)OCO3)cc1 (stereo unspecified),0,17,97*,0,1,98*
Cc1cccc(CC2CC(=O)N(C3CCCCC3)C2=O)c1 (stereo unspecified),0.4,5,58*,0,3,99*
O/N=C/c1cc(Br)cc(Br)c1OCc1ccccc1,0.5,58*,49,0.5,3,46

# From PubChem
